20 compounds from PubChem BioAssay (NCATS) can be followed below.

Each structure is given as a SMILES string. Where “and” joins values, the source holds several entries; their conditions need not be identical. Equal values may be shown once. Records with an inconclusive call do not appear. Calls of active or inactive are those of the source. Unless noted, calls come from the whole dose curve; as a rule, active = well fitted curve in the direction sought with a large enough effect; inconclusive = small, poorly fitted or top-dose-only effect, or another doubt; inactive = no such curve, though single readings can be large; an effect the other way counts as inactive or inconclusive.

The target in test [1] is Luciferin 4-monooxygenase (Photinus pyralis) (UniProt P08659). Put plainly: Biochemical firefly luciferase enzyme assay for NPC (AID 624030).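 Note: purified P. pyralis luciferase at 10 nM with luciferin and ATP substrate; 0% = DMSO and -100% = full luciferase inhibition by PTC124 control; nearly all actives have a fitted effect of over 70% in size.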 In a few lines:
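Direct inhibition of firefly luciferase enzyme (10 nM final, 50 mM Tris Acetate) assessed by luminescence within 5 minutes. Percent activity scaled between DMSO and PTC124 positive control, with concentration-effect curves classified by fit quality and response.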

Test [2] addresses Glutathione peroxidase 1 (Homo sapiens) (UniProt P07203). Put plainly: Primary qHTS Assay for Inhibitors of Recombinant Selenoprotein Glutathione Peroxidase 1 (GPX1) (AID 1845191). For activity, negative = inhibition: % is set by controls: 0 for no effect and ±100 for the full control effect. Note: nearly all actives have a fitted effect of over 65% in size. Note: potency is the fitted concentration of half-maximal effect. In a few lines:
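10 nM GPX1 + cpd, 30 min RT; start w/ 1 mM GSH, 0.5 mM cumene hydroperoxide, 0.5 mM NADPH, 100 nM GR, 0.01% BSA; buffer 50 mM Tris-HCl pH 7.5, 2 mM EDTA, 150 mM NaCl; Fl 340/450, 0 & 15 min.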

Test [3] is described as follows: qHTS profiling for inhibitors of Plasmodium falciparum proliferation (AID 504749).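 For activity, negative = inhibition: 0% = DMSO vehicle and full inhibition = artemisinin control.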 For all read-outs here: nearly all actives have a fitted effect of over 60% in size. Note: potency is the fitted concentration of half-maximal effect. The note with it: P. falciparum in erythrocytes, SYBR Green DNA, 72 h; for activity, negative = inhibition: at 28.7 µM (top of the series). In a few lines:
(§1)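 Infected RBCs, 0.3% parasitemia/2.5% Hct final; cpd 72 h, 37 C, 5% CO2; lysis buffer with saponin/triton/SYBR Green I, o/n RT dark; FI 485/535; norm. to artemisinin (0.29 uM) and DMSO.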

The next test deals with CP192. The test is described as above. The note with it: P. falciparum in erythrocytes, SYBR Green DNA, 72 h; series mostly up to 28.7 µM. In a few lines: as §1
A further test has as its system CP262. Described as above. The note with it: P. falciparum in erythrocytes, SYBR Green DNA, 72 h; series mostly up to 28.7 µM. Summed up:
as §1

The next test relates to CP269. The description is as above. Particulars: P. falciparum in erythrocytes, SYBR Green DNA, 72 h; series mostly up to 28.7 µM. In a few lines: as §1
A further test has as its system CP291. The description is as above. The note with it: P. falciparum in erythrocytes, SYBR Green DNA, 72 h; series mostly up to 28.7 µM. In a few lines: as §1
For the next test, the system named is CP305. The description is as above. The note with it: P. falciparum in erythrocytes, SYBR Green DNA, 72 h; series mostly up to 28.7 µM. In a few lines: as §1
For another test, the system named is CP329. The description is as above. The note with it: P. falciparum in erythrocytes, SYBR Green DNA, 72 h; series mostly up to 28.7 µM. Summed up: as §1
A further test concerns GB4. Described as above. The note with it: P. falciparum in erythrocytes, SYBR Green DNA, 72 h; series mostly up to 28.7 µM. Summed up:
as §1

The target of test [4] is Phospholipid hydroperoxide glutathione peroxidase GPX4 (Homo sapiens) (UniProt P36969). The experiment in a line: Primary qHTS Assay for Inhibitors of Recombinant Selenoprotein Glutathione Peroxidase 4 (GPX4) (AID 1845192). Note: nearly all actives have a fitted effect of over 65% in size. Note: potency is the fitted concentration of half-maximal effect. In a few lines:
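NADPH consumption, followed by fluorescence at 340/450 nm between 0 and 15 min, reports GPX4 activity via coupled glutathione reductase (100 nM). Enzyme 200 nM was pre-exposed to compound 30 min; 0.5 mM cumene hydroperoxide and 1 mM GSH served as substrates.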
A general note: In qHTS, concentration-response curves come from the screen itself.

For test [5], the target named is Cytochrome P450 3A4 (Homo sapiens) (UniProt P08684). Put plainly: qHTS Assay for Inhibitors and Substrates of Cytochrome P450 3A4 (AID 884). Note: % is set by controls: 0 for no effect and ±100 for the full control effect; nearly all actives have a fitted effect of over 50% in size. In a few lines:
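20 nM human CYP3A4 with 25 uM Luciferin-PPXE (at KM) in 200 mM KPO4, preincubated 10 min with compound; NADPH regeneration started a 60 min RT reaction. Luciferin detected by luminescence, normalized to 57 uM ketoconazole as full inhibition.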

Test [6] deals with Peroxisome proliferator-activated receptor gamma (Homo sapiens) (UniProt P37231). The experiment in a line: qHTS assay for small molecule agonists of peroxisome proliferator-activated receptor gamma signaling (AID 588536; active = well fitted curve in the direction sought with a large enough effect in the signal ratio, with a control signal flat, not every such curve was filed as active; the % refers to the signal ratio;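 note: 0% = DMSO basal wells and 100% = rosiglitazone at 2 µM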). Summed up: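 Test agents, titrated, stimulated HEK293 UAS-bla cells overnight (16 h, 37 C). Substrate CCF4 was then added for two hours at room temperature before fluorescence reading.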
Chain of Peroxisome proliferator-activated receptor gamma (Homo sapiens) (P37231 whole entry, looked up): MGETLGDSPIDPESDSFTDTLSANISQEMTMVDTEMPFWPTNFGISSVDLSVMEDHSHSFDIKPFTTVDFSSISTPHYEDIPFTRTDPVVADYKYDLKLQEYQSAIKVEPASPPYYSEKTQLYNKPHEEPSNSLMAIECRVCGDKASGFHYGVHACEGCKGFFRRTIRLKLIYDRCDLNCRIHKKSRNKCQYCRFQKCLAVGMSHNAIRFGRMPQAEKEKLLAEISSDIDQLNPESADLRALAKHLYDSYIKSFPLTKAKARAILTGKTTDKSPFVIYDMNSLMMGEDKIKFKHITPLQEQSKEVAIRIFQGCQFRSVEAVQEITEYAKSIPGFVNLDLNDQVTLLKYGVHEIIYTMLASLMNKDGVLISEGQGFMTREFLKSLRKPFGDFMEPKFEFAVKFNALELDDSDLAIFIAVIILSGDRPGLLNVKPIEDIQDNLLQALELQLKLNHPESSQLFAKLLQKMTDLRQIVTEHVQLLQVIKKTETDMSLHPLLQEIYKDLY

Test [7] in a line: qHTS assay for small molecule antagonists of retinoid X receptor alpha signaling (AID 588546; active = well fitted inhibition curve with a large enough effect in the signal ratio, with a control signal flat, not every such curve was filed as active; the % refers to the signal ratio;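 note: cells stimulated with 9-cis-retinoic acid as agonist; % is set by controls: 0 for no effect and ±100 for the full control effect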). The note with it: HEK293T RXRa-UAS-bla, beta-lactamase ratio, antagonist mode; measured here: W530 green channel, cytotoxicity proxy. Summed up:
(§2)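 Beta-lactamase reporter inhibition, read as CCF4 fluorescence ratio (ex 405, em 460/530 nm) after 2 h at RT. HEK293T UAS-bla cells, 2500/well, were stimulated with 9-cis-RA at 500 or 100 nM final alongside test compound for 18 h at 37 C.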

Test [8] concerns the target Retinoic acid receptor RXR-alpha (Homo sapiens) (UniProt P19793). The test is described as above. Particulars: HEK293T RXRa-UAS-bla, beta-lactamase ratio, antagonist mode. Summed up: as §2
Test [9] can be described thus: qHTS assay for environmental chemicals that activate the Aryl hydrocarbon Receptor (AhR) signaling pathway (AID 651777). Note: % of control where 0% means no effect; nearly all actives have a fitted effect of over 15% in size. The note with it: 1A2-DRE human hepatoma cells, luciferase, 24 h; activation: stronger effect = higher value. In a few lines:
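Human hepatoma 1A2-DRE cells stably carrying a DRE/CYP1A2 promoter–luciferase reporter, 1,200 cells/well, exposed to compound 24 hr at 37 C. Luciferase read by One-Glo luminescence after 30 min at room temperature; increased signal marks AhR activation.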

Test [10] in a line: qHTS assay for small molecule agonists of the antioxidant response element (ARE) signaling pathway measured by Nrf2-dependant transcriptional activity (AID 720636; active = well fitted curve in the direction sought with a large enough effect in the repeat runs; an effect the other way counts as inactive or inconclusive; note: % of control where 0% means no effect). Summed up: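 ARE-luc HepG2 cells carrying an Nrf2-responsive luciferase reporter, in medium with 1% dialyzed FBS, exposed to compound for 16 hr at 37 C, 5% CO2. Luminescence read 30 min after ONE-Glo addition.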
The nature of test [11]: qHTS assay for small molecule agonists of the antioxidant response element (ARE) signaling pathway measured by Nrf2-dependant transcriptional activity - cell viability counter screen (AID 720653; active = well fitted curve in the direction sought with a large enough effect in the repeat runs; an effect the other way counts as inactive or inconclusive; note: % is set by controls: 0 for no effect and ±100 for the full control effect). The note with it: ARE-bla HepG2 viability, CellTiter-Glo ATP luminescence, 16 h; max response: stronger effect = lower value. In a few lines:
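Cytotoxicity counter screen: intracellular ATP quantified by CellTiter-Glo luminescence in the same ARE-bla HepG2 plates, after 16 h compound exposure and a 2 h beta-lactamase substrate step.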

Test [12] is described as follows: qHTS assay for cell viability of the p53RE-bla HCT-116 cell line (AID 743292). Note: % is set by controls: 0 for no effect and ±100 for the full control effect; nearly all actives have a fitted effect of over 55% in size. In a few lines: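 CellSensor p53RE-bla HCT-116 cells (4,000/well) pre-incubated 5 h at 37 C, then exposed to compounds in DMSO for 16 h at 37 C. Viability read as ATP content by CellTiter-Glo luminescence after 30 min at room temperature.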

Chain of Cytochrome P450 3A4 (Homo sapiens) (P08684 whole entry, looked up): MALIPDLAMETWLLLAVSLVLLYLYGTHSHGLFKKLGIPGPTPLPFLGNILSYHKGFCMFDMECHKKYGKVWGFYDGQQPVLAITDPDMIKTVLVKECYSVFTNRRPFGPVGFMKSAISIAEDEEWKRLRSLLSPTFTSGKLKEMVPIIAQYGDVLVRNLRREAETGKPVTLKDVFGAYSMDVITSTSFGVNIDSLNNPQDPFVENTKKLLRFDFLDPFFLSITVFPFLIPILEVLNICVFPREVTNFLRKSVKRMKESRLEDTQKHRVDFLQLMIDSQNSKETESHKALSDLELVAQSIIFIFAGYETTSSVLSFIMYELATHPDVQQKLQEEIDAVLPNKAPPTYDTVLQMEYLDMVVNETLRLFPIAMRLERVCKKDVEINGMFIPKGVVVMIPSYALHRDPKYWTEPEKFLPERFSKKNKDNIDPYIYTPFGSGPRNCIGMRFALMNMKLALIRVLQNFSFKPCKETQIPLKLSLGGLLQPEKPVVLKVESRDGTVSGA
Chain of Luciferin 4-monooxygenase (Photinus pyralis) (P08659 whole entry, looked up): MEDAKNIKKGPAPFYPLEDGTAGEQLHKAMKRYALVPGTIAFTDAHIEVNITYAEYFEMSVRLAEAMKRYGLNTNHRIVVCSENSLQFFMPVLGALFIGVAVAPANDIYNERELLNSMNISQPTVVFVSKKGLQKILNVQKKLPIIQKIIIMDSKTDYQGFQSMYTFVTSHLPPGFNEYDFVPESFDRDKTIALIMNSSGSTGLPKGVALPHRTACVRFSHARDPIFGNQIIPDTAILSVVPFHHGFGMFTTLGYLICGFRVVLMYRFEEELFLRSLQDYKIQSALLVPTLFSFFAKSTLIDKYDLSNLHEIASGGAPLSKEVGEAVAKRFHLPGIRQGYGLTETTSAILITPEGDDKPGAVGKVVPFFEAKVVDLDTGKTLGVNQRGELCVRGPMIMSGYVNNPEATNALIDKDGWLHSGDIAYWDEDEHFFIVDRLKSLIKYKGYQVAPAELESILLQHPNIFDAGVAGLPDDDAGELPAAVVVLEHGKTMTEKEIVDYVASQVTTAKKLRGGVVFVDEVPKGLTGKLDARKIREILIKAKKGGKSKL
Chain of Glutathione peroxidase 1 (Homo sapiens) (P07203 whole entry, looked up): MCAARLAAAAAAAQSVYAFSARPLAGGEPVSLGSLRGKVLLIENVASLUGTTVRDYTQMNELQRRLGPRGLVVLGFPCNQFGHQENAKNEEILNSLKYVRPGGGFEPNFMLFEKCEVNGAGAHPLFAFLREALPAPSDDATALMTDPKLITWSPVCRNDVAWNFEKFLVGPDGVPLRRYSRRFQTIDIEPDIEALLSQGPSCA
Chain of Retinoic acid receptor RXR-alpha (Homo sapiens) (P19793 whole entry, looked up): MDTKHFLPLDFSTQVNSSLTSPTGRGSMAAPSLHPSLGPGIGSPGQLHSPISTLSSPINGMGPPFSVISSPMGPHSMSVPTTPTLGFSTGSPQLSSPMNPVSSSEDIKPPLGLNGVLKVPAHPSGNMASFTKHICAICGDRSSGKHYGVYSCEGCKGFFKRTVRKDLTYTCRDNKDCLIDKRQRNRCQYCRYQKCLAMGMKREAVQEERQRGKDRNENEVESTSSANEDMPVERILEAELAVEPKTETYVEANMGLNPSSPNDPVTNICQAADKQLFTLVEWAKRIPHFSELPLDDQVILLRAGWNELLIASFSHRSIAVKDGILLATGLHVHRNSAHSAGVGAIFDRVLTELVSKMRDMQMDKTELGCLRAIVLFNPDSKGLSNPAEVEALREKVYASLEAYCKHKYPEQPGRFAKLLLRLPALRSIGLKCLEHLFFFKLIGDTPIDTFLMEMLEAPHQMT
Chain of Phospholipid hydroperoxide glutathione peroxidase GPX4 (Homo sapiens) (P36969 whole entry, looked up): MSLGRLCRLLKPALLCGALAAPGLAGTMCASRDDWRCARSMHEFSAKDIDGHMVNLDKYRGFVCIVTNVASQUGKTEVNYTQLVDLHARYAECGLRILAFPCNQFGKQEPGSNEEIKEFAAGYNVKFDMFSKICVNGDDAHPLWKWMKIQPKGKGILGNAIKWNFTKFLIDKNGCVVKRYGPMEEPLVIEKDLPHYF

For `CC/C=C(\C(=O)N[C@H]1C(=O)N2C(C(=O)OCOC(=O)C(C)(C)C)=C(COC(N)=O)CS[C@H]12)c1csc(N)n1`, the Potency entry in [1] was “inactive”. The Potency in test [2] is 6.26 µM (active).
Take `CCC(=O)O[C@@H](OP(=O)(CCCCc1ccccc1)CC(=O)N1C[C@H](C2CCCCC2)C[C@H]1C(=O)O)C(C)C` (stereo partly specified): the Potency entry (in test [1]; in the test on CP192; with CP262; in the test on CP269; in the test on CP291; in the test on CP305) was “inactive” throughout. In addition, the Potency entry in the test on CP329 and with GB4 was “inactive” in each case. In addition, the activity, negative = inhibition was 2.57% [at 9.52 µM] (inactive) in [2], -6.06% (inactive) in test [3] (parasite line A) and -3.37% (inactive) in test [3] (parasite line B).
`Cc1cc(CC(C)CC(C)(C)C)n(O)c(=O)c1` (stereo unspecified): the Potency result in test [1] and in test [2] was “inactive” in each case. Moreover, the Potency was 1.78 µM (active) in test [3] (parasite line A); 1 µM (active) in test [3] (parasite line B); 2.39 µM (active) with CP192; 3.38 µM (active) with CP262; 3.38 µM (active) in the test on CP269; 1.9 µM (active) in the test with CP291. The Potency in the test on CP305 is 2.39 µM (active); with CP329 it was 1.9 µM (active); in the test on GB4, 1.51 µM (active).
Turning to `CC(C)(C)NCC(O)COc1ccccc1C1CCCC1` (stereo unspecified), the Potency entry in test [4] was “inactive”.
Consider `CC(=O)NC(C=O)C(O)C(O)[C@H](O)CO` (stereo partly specified), for which, in test [4], the Potency result is “inactive”.
On the same count and under the same terms, as for `Cc1cnc(C(=O)N[C@H]2CCCCC/C=C/[C@@H]3C[C@@]3(C(=O)NS(=O)(=O)C3CC3)NC(=O)[C@@H]3C[C@@H](Oc4nc5ccccc5c5ccccc45)CN3C2=O)cn1`, the figure is 3.98 µM (active).
`CC1CC2C3CCC4=CC(=O)C=CC4(C)C3(F)C(O)CC2(C)C1(O)C(=O)COC(=O)c1cccc(S(=O)(=O)O)c1` (stereo unspecified): the Potency in [4] was 20 µM (active).
In the case of `[Mn].[O]=[Mn][OH].[O]=[Mn][OH]`, in test [4], the Potency result is “inactive”.
On to `CCOc1ccc(Cc2cc([C@@]34OC[C@@](CO)(O3)[C@@H](O)[C@H](O)[C@H]4O)ccc2Cl)cc1`, for which, in test [4], the Potency entry is “inactive”.
Turning to `CN1CC[C@H](CN2c3ccccc3Sc3ccccc32)C1`, the Potency result (in test [1]; in test [4]; in the test on CP192; in the test with CP262; in the test on CP329) was “inactive” throughout. Also, the Potency in the test on CP269 is 15.1 µM (active); with CP291, 15.1 µM (active); in the test with CP305 it was 15.1 µM (active); in the test on GB4 it was 13.5 µM (active).
As to `CCCCOCCO`, the Potency result in [5], in test [10] and in test [12] was “inactive” each time. Moreover, the compound was called inactive in test [6]. The max response in [7] is -0.95% and -3.08% and -12.9%; in test [8], 8.5% (inactive) and -5.75% (inactive) and -0.568% (inactive); in [11] it was 4.17% (inactive) and -5.63% (inactive) and -2.53% (inactive). Also, in [9], the activation was -1.94% (inactive) and 0.578% (inactive) and 2.45% (inactive).
For `Cc1c(N=C=O)cccc1N=C=O`, in test [6], the compound was called inactive. Also, the max response was -2.03% and -4.55% in [7]; 6.11% (inactive) and -21.4% (inactive) in [8]; 0.551% (inactive) and 0.668% (inactive) in test [11]. Besides, the activation in test [9] is 3.08% (inactive) and 0.198% (inactive). The Potency result in test [10] and in [12] was “inactive” throughout.
As for `CCCCCCCCCC(=O)OCCN1CCN(CC/C=C2/c3ccccc3Sc3ccc(Cl)cc32)CC1`, the Potency in [4] was 2.24 µM (active).
Take `O=[N+]([O-])c1ccc(/C=C/c2cccc(CO)n2)o1`: in test [4], the Potency entry was “inactive”.
Turning to `COC(=O)c1ccc(C=O)cc1`, the Potency entry in test [5], in [10] and in test [12] was “inactive” each time. For the same compound, the compound was classed as inactive in [6]. Further, the max response is -1.3% and -26.3% in [7]; 21.2% (inactive) and -1.21% (inactive) in test [8]; -1.73% (inactive) and -0.32% (inactive) in [11]. The activation in [9] was 1.65% (inactive) and -0.822% (inactive).
As to `NCCC[C@H](NC(=O)[C@@H]1CCCN1C(=O)[C@@H]1CSSC[C@H](N)C(=O)N[C@@H](Cc2ccc(O)cc2)C(=O)N[C@@H](Cc2ccccc2)C(=O)N[C@@H](CCC(N)=O)C(=O)N[C@@H](CC(N)=O)C(=O)N1)C(=O)NCC(N)=O`, the Potency in test [4] was 25.1 µM (active).
Still for that read-out and setting: in the case of `CC(O)C(CO)NC(=O)C1CSSCC(NC(=O)C(N)Cc2ccccc2)C(=O)NC(Cc2ccccc2)C(=O)NC(Cc2c[nH]c3ccccc23)C(=O)NC(CCCCN)C(=O)NC(C(C)O)C(=O)N1` (stereo unspecified) it was 12.6 µM (active); in that of `Cn1nnnc1SCC1=C(C(=O)O)N2C(=O)[C@H](NC(=O)C(O)c3ccccc3)C2SC1` (stereo partly specified), 8.91 µM (active).
As to `C1OCOCO1`, the Potency entry (in [5]; in test [1]; in [10]; in [12]; in the test on CP192; in the test with CP262) was “inactive” each time. Besides, the Potency result in the test on CP269, in the test on CP291, with CP305, with CP329 and in the test with GB4 was “inactive” throughout. Moreover, in [6], the compound was called inactive. Also, the max response was -18.1% in test [7], 38.1% (inactive) in test [8] and -3.94% (inactive) in test [11]. Besides, the activation in test [9] is -0.144% (inactive). For the same compound, the activity, negative = inhibition in test [3] (parasite line A) is -0.0178% (inactive); in [3] (parasite line B) it was 3.44% (inactive).
For the compound `CCCCC(CC)COC(=O)c1ccc(Nc2nc(Nc3ccc(C(=O)OCC(CC)CCCC)cc3)nc(Nc3ccc(C(=O)OCC(CC)CCCC)cc3)n2)cc1` (stereo unspecified), the Potency entry in test [4] is “inactive”.
